Counter-ions that a name gives are not always drawn.
Legend:
Conditions in all cases: incubation time: 27 h, anaerobic, 37 °C;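 for the amine columns active = adjusted P below 0.05 in both replicates with a change the same way and a mean fold change under 0.8 or over 1.25; inactive = the rest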
[1] = tested on: Clostridium sporogenes DSM 1664; experiment: growth (OD595) fold change vs plate DMSO controls (fold change (ratio)); higher = more growth
Summary of the method: (§1)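 Anaerobic mGAM cultures in 96-well plates were grown for 27 h at 37 °C, and absorbance was then read at 595 nm. After blank and compound background correction with 20 µM compound solutions in water, a calibration factor of 5 gave OD. Growth is the fold change relative to the median of each plate's DMSO controls. Values are means of 2 biological replicates, with fold changes above 1.5 set to NA.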

[2] = tested on: Escherichia coli IAI1; experiment: as above
Summary of the method: as §1

[3] = tested on: Klebsiella aerogenes DSM 30053; experiment: as above
Summary of the method: as §1

[4] = tested on: Ruminococcus gnavus DSM 108212; experiment: as above
Summary of the method: as §1

[5] = tested on: Klebsiella aerogenes DSM 30053; experiment: fold change of Histamine concentration vs plate DMSO controls (fold change (ratio)); higher = more amine produced, active = hit call of the paper (significant change in both replicates, either direction)
Summary of the method: (§2)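 Amine values are fold changes relative to DMSO-only wells on the same plate. They derive from 27 h, 37 °C anaerobic mGAM cultures of four gut bacterial strains in 80 µL wells, dosed at 20 µM final, or 50 µM final for sweeteners. Extraction of the whole culture, LC–triple-quadrupole MS in dynamic MRM mode, external calibration curves and within-batch drift correction were used, with 2 biological replicates averaged.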

[6] = tested on: Clostridium sporogenes DSM 1664; experiment: fold change of Tryptamine concentration vs plate DMSO controls (fold change (ratio)); higher = more amine produced, active = hit call of the paper (significant change in both replicates, either direction)
Summary of the method: as §2

[7] = tested on: Ruminococcus gnavus DSM 108212; experiment: as above
Summary of the method: as §2

[8] = tested on: Escherichia coli IAI1; experiment: fold change of Putrescine concentration vs plate DMSO controls (fold change (ratio)); higher = more amine produced, active = hit call of the paper (significant change in both replicates, either direction)
Summary of the method: as §2

[9] = tested on: Klebsiella aerogenes DSM 30053; experiment: as above
Summary of the method: as §2

[10] = tested on: Escherichia coli IAI1; experiment: fold change of Cadaverine concentration vs plate DMSO controls (fold change (ratio)); higher = more amine produced, active = hit call of the paper (significant change in both replicates, either direction)
Summary of the method: as §2

[11] = tested on: Klebsiella aerogenes DSM 30053; experiment: as above
Summary of the method: as §2

[12] = tested on: Ruminococcus gnavus DSM 108212; experiment: fold change of 2-Phenylethylamine concentration vs plate DMSO controls (fold change (ratio)); higher = more amine produced, active = hit call of the paper (significant change in both replicates, either direction)
Summary of the method: as §2

| Structure (SMILES) | growth [1] | growth [2] | growth [3] | growth [4] | fold change of Histamine concentration [5] | fold change of Tryptamine concentration [6] | fold change of Tryptamine concentration [7] | fold change of Putrescine concentration [8] | fold change of Putrescine concentration [9] | fold change of Cadaverine concentration [10] | fold change of Cadaverine concentration [11] | fold change of 2-Phenylethylamine concentration [12] |
| --- | --- | --- | --- | --- | --- | --- | --- | --- | --- | --- | --- | --- |
| CN(C)CCn1nnnc1SCC1=C(C(=O)O)N2C(=O)[C@@H](NC(=O)Cc3csc(N)n3)[C@H]2SC1 [Cefotiam hydrochloride] (20 µM) | 0 | 0.00521 | 1.05 | 0.248 | 1.27 (inactive) | 0.0154 (active) | 0.0411 (active) | 0.121 (active) | 1.08 (inactive) | 0.522 (active) | 1.14 (inactive) | 0.0464 (active) |
| CC(=O)NS(=O)(=O)c1ccc(N)cc1 [Sulfacetamide sodic hydrate] (20 µM) | 0.934 | 0.995 | 0.974 | 0.888 | 1.02 (inactive) | 0.976 (inactive) | 1.06 (inactive) | 1.02 (inactive) | 0.996 (inactive) | 0.98 (inactive) | 0.993 (inactive) | 1.08 (inactive) |
| COc1cc(C(=O)OCCCN2CCCN(CCCOC(=O)c3cc(OC)c(OC)c(OC)c3)CC2)cc(OC)c1OC [Dilazep dihydrochloride] (20 µM) | 1.06 | 1.07 | 0.99 | 0.894 | 0.938 (inactive) | 1.08 (inactive) | 1.09 (inactive) | 1.01 (inactive) | 0.937 (inactive) | 0.968 (inactive) | 1.01 (inactive) | 1.12 (inactive) |
| CN1Cc2c(N)cccc2C(c2ccccc2)C1 (stereo not given) [Nomifensine maleate] (20 µM) | 1.07 | 0.982 | 1.01 | 1.1 | 0.994 (inactive) | 0.989 (inactive) | 1.04 (inactive) | 0.989 (inactive) | 1.01 (inactive) | 0.935 (inactive) | 1.02 (inactive) | 0.992 (inactive) |
| COC(=O)C1=C(C)NC(C)=C(C(=O)OC(C)C)C1c1cccc2nonc12 (stereo not given) [Isradipine] (20 µM) | 0.941 | 1.06 | 0.997 | 1.22 | 1.09 (inactive) | 0.944 (inactive) | 1.03 (inactive) | 1.04 (inactive) | 1.01 (inactive) | 0.991 (inactive) | 1 (inactive) | 1.01 (inactive) |
| CN[C@@H]1[C@H](O)[C@H](NC)[C@H]2O[C@@]3(O)C(=O)C[C@@H](C)O[C@H]3O[C@@H]2[C@H]1O [Spectinomycin dihydrochloride] (20 µM) | 1.04 | 0.864 | 0.93 | 0.692 | 0.762 (inactive) | 0.992 (inactive) | 0.991 (inactive) | 0.796 (inactive) | 1.08 (inactive) | 0.95 (inactive) | 1.02 (inactive) | 0.991 (inactive) |
| Cc1cn([C@H]2C=C[C@@H](CO)O2)c(=O)[nH]c1=O [Stavudine] (20 µM) | 0.967 | 0.807 | 0.99 | 0.994 | 1.04 (inactive) | 0.97 (inactive) | 1.01 (inactive) | 0.927 (inactive) | 1.04 (inactive) | 1.21 (inactive) | 0.991 (inactive) | 1.02 (inactive) |
| OCCN1CCN(CCCN2c3ccccc3Sc3ccc(Cl)cc32)CC1 [Perphenazine] (20 µM) | 1.05 | 0.856 | 0.838 | 0.94 | 1.07 (inactive) | 0.999 (inactive) | 0.897 (inactive) | 1.02 (inactive) | 1.02 (inactive) | 1.01 (inactive) | 0.999 (inactive) | 0.892 (inactive) |
| COc1cc2nc(N(C)CCCNC(=O)C3CCCO3)nc(N)c2cc1OC (stereo not given) [Alfuzosin hydrochloride] (20 µM) | 0.976 | 1.01 | 1.01 | 1.31 | 0.953 (inactive) | 1 (inactive) | 1.04 (inactive) | 0.976 (inactive) | 0.99 (inactive) | 1.01 (inactive) | 1.04 (inactive) | 1.04 (inactive) |
| O=C(c1ccccc1)c1ccc2n1CCC2C(=O)O (stereo not given) [Ketorolac tromethamine] (20 µM) | 0.909 | 1.04 | 0.976 | 0.993 | 1.04 (inactive) | 1.08 (inactive) | 1.03 (inactive) | 1.15 (inactive) | 1.03 (inactive) | 1.07 (inactive) | 0.995 (inactive) | 0.994 (inactive) |
| COC(=O)Nc1nc2ccc(SC(C)C)cc2[nH]1 [Methiazole] (20 µM) | 0.921 | 1 | 1.24 | 1.08 | 0.952 (inactive) | 1.04 (inactive) | 0.938 (inactive) | 0.996 (inactive) | 1.01 (inactive) | 1.04 (inactive) | 1.02 (inactive) | 0.929 (inactive) |
| CN(C)CC/C=C1/c2ccccc2Sc2ccc(Cl)cc21 [Chlorprothixene hydrochloride] (20 µM) | 1.03 | 0.991 | 1.01 | 0.904 | 0.956 (inactive) | 0.997 (inactive) | 0.87 (inactive) | 0.959 (inactive) | 0.996 (inactive) | 1.03 (inactive) | 1.02 (inactive) | 0.942 (inactive) |
| COc1cc(C)c(/C=C/C(C)=C/C=C/C(C)=C/C(=O)O)c(C)c1C [Acitretin] (20 µM) | 0.986 | 1.1 | 1.02 | 1.09 | 0.97 (inactive) | 0.967 (inactive) | 0.962 (inactive) | 1.18 (inactive) | 0.996 (inactive) | 0.971 (inactive) | 1.01 (inactive) | 0.99 (inactive) |
| CN(C)c1ccc2nc3ccc(=[N+](C)C)cc-3sc2c1 [Methylene blue] (20 µM) | 0.774 | 0.466 | 0.42 | 0.00745 | 0.942 (inactive) | 0.998 (inactive) | 1.02 (inactive) | 0.965 (inactive) | 0.928 (inactive) | 0.941 (inactive) | 0.989 (inactive) | 1.09 (inactive) |
| COc1ccccc1O [Guaiacol] (20 µM) | 0.997 | 1 | 1 | 1.02 | 0.966 (inactive) | 1.03 (inactive) | 1.05 (inactive) | 0.994 (inactive) | 0.999 (inactive) | 1.02 (inactive) | 0.988 (inactive) | 1.06 (inactive) |
| Clc1ccc(CCC(Cn2ccnc2)Sc2c(Cl)cccc2Cl)cc1 (stereo not given) [Butoconazole nitrate] (20 µM) | 1.12 | 1.02 | 0.995 | 0.621 | 1.01 (inactive) | 1.07 (inactive) | 0.514 (active) | 0.997 (inactive) | 0.992 (inactive) | 0.995 (inactive) | 0.989 (inactive) | 0.623 (active) |
| NC(=O)N1c2ccccc2CC(=O)c2ccccc21 [Oxcarbazepine] (20 µM) | 0.964 | 1.01 | 0.977 | 1 | 1.07 (inactive) | 0.996 (inactive) | 1.02 (inactive) | 1 (inactive) | 1.01 (inactive) | 1.02 (inactive) | 0.994 (inactive) | 1.01 (inactive) |
| CC(C)COC(=O)OCN1C(=O)CN(CCN2CC(=O)N(COC(=O)OCC(C)C)C(=O)C2)CC1=O [Sobuzoxane] (20 µM) | 0.986 | 0.991 | 1.03 | 1.09 | 1 (inactive) | 1.03 (inactive) | 1.03 (inactive) | 0.986 (inactive) | 0.996 (inactive) | 0.988 (inactive) | 1 (inactive) | 1.05 (inactive) |
| CCN(CC)CCOC(=O)C1(c2ccc([N+](=O)[O-])cc2)CCCC1 [Nitrocaramiphen hydrochloride] (20 µM) | 0.793 | 1.07 | 0.995 | 1.02 | 1.03 (inactive) | 0.949 (inactive) | 1.04 (inactive) | 1.03 (inactive) | 0.982 (inactive) | 1.03 (inactive) | 0.98 (inactive) | 0.995 (inactive) |
| Nc1c2ccccc2nc2ccccc12 [Aminacrine] (20 µM) | 0.903 | 1.11 | 0.922 | 1.45 | 1.07 (inactive) | 0.923 (inactive) | 0.911 (inactive) | 1.15 (inactive) | 0.952 (inactive) | 1.29 (active) | 0.964 (inactive) | 0.947 (inactive) |
| Oc1ccccc1O [Catechol] (20 µM) | 1.11 | 1.01 | 0.966 | 0.98 | 1 (inactive) | 0.972 (inactive) | 0.979 (inactive) | 1.02 (inactive) | 1.01 (inactive) | 1.16 (inactive) | 0.978 (inactive) | 0.971 (inactive) |
| O=C(NCCCN1CCOCC1)c1ccc(Cl)cc1 [Eprobemide] (20 µM) | 1.11 | 1.1 | 1.07 | 1.04 | 0.982 (inactive) | 1.02 (inactive) | 1.06 (inactive) | 0.929 (inactive) | 0.934 (inactive) | 0.942 (inactive) | 1.05 (inactive) | 1.12 (inactive) |
| CN[C@@H]1[C@@H](O)[C@@H](O[C@@H]2[C@@H](O)[C@H](O[C@H]3OC(CN)=CC[C@H]3N)[C@@H](N)C[C@H]2N)OC[C@]1(C)O [Sisomicin sulfate] (20 µM) | 0.97 | 0.99 | 0.992 | 0.942 | 0.971 (inactive) | 0.984 (inactive) | 1.02 (inactive) | 1 (inactive) | 0.998 (inactive) | 0.996 (inactive) | 1 (inactive) | 1.04 (inactive) |
| CC(C)(C)c1ccc(C(=O)CCCN2CCC(OC(c3ccccc3)c3ccccc3)CC2)cc1 [Ebastine] (20 µM) | 1.13 | 1 | 1.01 | 0.852 | 1.02 (inactive) | 0.991 (inactive) | 0.856 (inactive) | 1.02 (inactive) | 1 (inactive) | 1.01 (inactive) | 0.983 (inactive) | 1.02 (inactive) |
| CC(COc1ccccc1)NN (stereo not given) [Phenoxypropazine dihydrochloride] (20 µM) | 1.06 | 0.99 | 0.988 | 0.995 | 1.05 (inactive) | 0.619 (active) | 1 (inactive) | 1.01 (inactive) | 1.01 (inactive) | 0.965 (inactive) | 1.02 (inactive) | 1.01 (inactive) |

Reference: the supplement of paper PMC12494721
